Test results from PubChem BioAssay AID1159580 (chemical genetic matrix, 2015).
Hit rate of the full screen: of about 5,500 compounds, about 2,000 (36%) were called active. Not shown: some 18% with an inconclusive outcome. Cut-off read from the data, not from the text of the source: active = normalized growth mostly below about 0.91 (no sharp cut-off); inconclusive = no clear call, values can overlap the other calls; inactive = mostly above about 0.92. This is one part of the list.

Experiment: chemical genetic growth profiling, strain panel (AID 1159580);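 note: tested at 20 µM; growth read once vehicle control cultures reached saturation at 30 °C; 1 = growth at the plate median or of vehicle wells; lower values mean less growth of the strain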
Conditions: growth OD

Measured: normalized growth

c1cc2c(cc1[C@H]1OC[C@H]3[C@@H]1CO[C@H]3c1ccc3c(c1)OCO3)OCO2
active: S. cerevisiae deletion strains, locus YKL068W, hits give low values 0.929 | S. cerevisiae deletion strains, locus YKL085W, strain MDH1 (second series), hits give low values 0.915 | S. cerevisiae deletion strains, locus YKL085W, strain MDH1, hits give low values 0.915 | S. cerevisiae deletion strains, locus YKL160W, strain elf1, hits give low values 0.878 | S. cerevisiae deletion strains, locus YKR001C, strain vps1, hits give low values 0.683 | S. cerevisiae deletion strains, locus YKR026C, strain gcn3, hits give low values 0.916 | S. cerevisiae deletion strains, locus YKR091W, strain srl3, hits give low values 0.899 | S. cerevisiae deletion strains, locus YLL001W, strain dnm1, hits give low values 0.887 | S. cerevisiae deletion strains, locus YLL026W, hits give low values 0.922 | S. cerevisiae deletion strains, locus YLL041C, strain sdh2, hits give low values 0.926 | S. cerevisiae deletion strains, locus YLR039C, strain RIC1, hits give low values 0.398 | S. cerevisiae deletion strains, locus YLR102C, strain apc9, hits give low values 0.923 | S. cerevisiae deletion strains, locus YLR221C, strain rsa3, hits give low values 0.886 | S. cerevisiae deletion strains, locus YLR258W, strain gsy2, hits give low values 0.914 | S. cerevisiae deletion strains, locus YLR262C, strain YPT6 (second series), hits give low values 0.455 | S. cerevisiae deletion strains, locus YLR262C, strain YPT6, hits give low values 0.415 | S. cerevisiae deletion strains, locus YLR268W, strain sec22, hits give low values 0.833 | S. cerevisiae deletion strains, locus YLR320W, strain mms22, hits give low values 0.732 | S. cerevisiae deletion strains, locus YLR330W, strain CHS5, hits give low values 0.816 | S. cerevisiae deletion strains, locus YLR342W, strain FKS1 (second series), hits give low values 0.77 | S. cerevisiae deletion strains, locus YLR342W, strain FKS1, hits give low values 0.9 | S. cerevisiae deletion strains, locus YLR418C, strain cdc73, hits give low values 0.692 | S. cerevisiae deletion strains, locus YML032C, strain rad52, hits give low values 0.902 | S. cerevisiae deletion strains, locus YML120C, strain ndi1, hits give low values 0.897 | S. cerevisiae deletion strains, locus YML124C, strain tub3, hits give low values 0.902 | S. cerevisiae deletion strains, locus YMR058W, strain fet3, hits give low values 0.896 | S. cerevisiae deletion strains, locus YMR078C, strain ctf18, hits give low values 0.892 | S. cerevisiae deletion strains, locus YMR125W, strain sto1, hits give low values 0.826 | S. cerevisiae deletion strains, locus YMR205C, strain PFK2, hits give low values 0.774 | S. cerevisiae deletion strains, locus YNL071W, strain lat1, hits give low values 0.614 | S. cerevisiae deletion strains, locus YNL153C, strain GIM3, hits give low values 0.822 | S. cerevisiae deletion strains, locus YNL307C, strain MCK1, hits give low values 0.797 | S. cerevisiae deletion strains, locus YNR049C, strain mso1, hits give low values 0.917 | S. cerevisiae deletion strains, locus YNR052C, strain pop2, hits give low values 0.899 | S. cerevisiae deletion strains, locus YOL147C, strain pex11, hits give low values 0.914 | S. cerevisiae deletion strains, locus YOR070C, strain gyp1, hits give low values 0.908 | S. cerevisiae deletion strains, locus YOR080W, strain dia2, hits give low values 0.909 | S. cerevisiae deletion strains, locus YOR083W, strain WHI5, hits give low values 0.877 | S. cerevisiae deletion strains, locus YOR144C, strain elg1, hits give low values 0.907 | S. cerevisiae deletion strains, locus YOR184W, strain ser1, hits give low values 0.624 | S. cerevisiae deletion strains, locus YOR265W, strain rbl2, hits give low values 0.906 | S. cerevisiae deletion strains, locus YOR270C, strain vph1, hits give low values 0.639 | S. cerevisiae deletion strains, locus YOR290C, strain snf2, hits give low values 0.828 | S. cerevisiae deletion strains, locus YOR316C, strain cot1, hits give low values 0.912 | S. cerevisiae deletion strains, locus YPL051W, strain arl3, hits give low values 0.865 | S. cerevisiae deletion strains, locus YPL078C, strain atp4, hits give low values 0.863 | S. cerevisiae deletion strains, locus YPL240C, strain hsp82, hits give low values 0.919 | S. cerevisiae deletion strains, locus YPR119W, strain clb2, hits give low values 0.914 | S. cerevisiae deletion strains, locus YPR141C, strain kar3, hits give low values 0.897 | S. cerevisiae deletion strains, locus YPR163C, strain tif3, hits give low values 0.866 | S. cerevisiae deletion strains, locus YPR167C, strain met16, hits give low values 0.887 | S. cerevisiae deletion strains, strain wtn01, hits give low values 0.854
inactive: S. cerevisiae deletion strains, locus YJR075W, strain HOC1, hits give low values 0.914 | S. cerevisiae deletion strains, locus YKL009W, strain mrt4, hits give low values 0.922 | S. cerevisiae deletion strains, locus YKL190W, strain CNB1, hits give low values 0.947 | S. cerevisiae deletion strains, locus YLR027C, strain aat2, hits give low values 0.931 | S. cerevisiae deletion strains, locus YLR058C, strain SHM2, hits give low values 0.943 | S. cerevisiae deletion strains, locus YLR113W, strain HOG1, hits give low values 0.865 | S. cerevisiae deletion strains, locus YLR357W, strain rsc2, hits give low values 0.951 | S. cerevisiae deletion strains, locus YLR370C, strain arc18, hits give low values 0.914 | S. cerevisiae deletion strains, locus YLR371W, strain rom2, hits give low values 0.912 | S. cerevisiae deletion strains, locus YLR384C, strain iki3, hits give low values 0.936 | S. cerevisiae deletion strains, locus YML016C, strain PPZ1, hits give low values 0.947 | S. cerevisiae deletion strains, locus YMR129W, hits give low values 0.925 | S. cerevisiae deletion strains, locus YMR223W, strain ubp8, hits give low values 0.914 | S. cerevisiae deletion strains, locus YMR231W, strain pep5, hits give low values 0.934 | S. cerevisiae deletion strains, locus YMR307W, strain GAS1, hits give low values 0.9 | S. cerevisiae deletion strains, locus YNL067W, strain RPL9B, hits give low values 0.957 | S. cerevisiae deletion strains, locus YNL128W, strain TEP1, hits give low values 1.01 | S. cerevisiae deletion strains, locus YNL183C, strain NPR1, hits give low values 0.925 | S. cerevisiae deletion strains, locus YNL209W, strain ssb2, hits give low values 0.958 | S. cerevisiae deletion strains, locus YNL233W, strain BNI4, hits give low values 0.882 | S. cerevisiae deletion strains, locus YNL248C, strain rpa49, hits give low values 0.948 | S. cerevisiae deletion strains, locus YNL250W, strain rad50, hits give low values 0.929 | S. cerevisiae deletion strains, locus YNL271C, strain bni1, hits give low values 0.932 | S. cerevisiae deletion strains, locus YNL298W, strain CLA4, hits give low values 0.922 | S. cerevisiae deletion strains, locus YNL322C, strain KRE1 (second series), hits give low values 0.907 | S. cerevisiae deletion strains, locus YNL322C, strain KRE1, hits give low values 0.94 | S. cerevisiae deletion strains, locus YOL012C, strain htz1 0.632 | S. cerevisiae deletion strains, locus YOR001W, strain rrp6, hits give low values 0.945 | S. cerevisiae deletion strains, locus YOR061W, strain CKA2, hits give low values 0.948 | S. cerevisiae deletion strains, locus YOR069W, strain VPS5, hits give low values 0.962 | S. cerevisiae deletion strains, locus YOR106W, strain vam3, hits give low values 0.908 | S. cerevisiae deletion strains, locus YOR136W, strain idh2, hits give low values 0.973 | S. cerevisiae deletion strains, locus YOR231W, strain MKK1, hits give low values 0.897 | S. cerevisiae deletion strains, locus YPL055C, strain LGE1, hits give low values 0.923 | S. cerevisiae deletion strains, locus YPL106C, strain sse1, hits give low values 0.886 | S. cerevisiae deletion strains, locus YPL241C, strain CIN2, hits give low values 0.945 | S. cerevisiae deletion strains, locus YPL256C, strain CLN2, hits give low values 0.898 | S. cerevisiae strains, strain wild type, hits give low values 0.93
